These results are taken from ChEMBL document CHEMBL1157539, “Thousands of chemical starting points for antimalarial lead identification” (Nature, 2010).

The first assay deals with Plasmodium falciparum. The experiment in a line: GSK_TCMDC: Inhibition of Plasmodium falciparum 3D7 in whole red blood cells, using parasite LDH activity as an index of growth. Test compounds present at 2uM. The assay is classed as functional.
As a reminder, the Inhibition is the change of the read-out against control, counted positive when it falls. Molecule `Cc1ccc2nc3c(cc(C(=O)NCc4ccccc4)c(=N)n3CCCn3ccnc3)c(=O)n2c1` came in with an Inhibition of 93%.

On to `CN(C)C(=O)c1ccc(CN(Cc2ccc(OC(C)(C)C)cc2)Cc2ccc3c(c2)OCCO3)cc1`, for which the Inhibition was determined as 95%.

As to `Fc1ccc2[nH]c3c(NCCCN4CCOCC4)ncnc3c2c1`, the Inhibition was found to be 98%.

`Cc1sc(NC(=O)Cc2cccc(C(F)(F)F)c2)nc1-c1cccc(Cl)c1` gave an Inhibition of 100%.

`O=C(N[C@@H](Cc1ccccc1)C(=O)NCCN1CCCCC1)c1ccc(O)c(-c2cccc(C(F)(F)F)c2)c1` gave an Inhibition of 92%.

As for `COc1cccc2c(NN=Cc3cccc(F)c3)ccnc12`, the Inhibition is recorded as 99%.

The molecule `NC1CCCN(Cc2cccc(-c3ccc(-c4nc5ccccc5[nH]4)cc3)c2)C1.O=C(O)C(F)(F)F` (stereo not given) had an Inhibition of 100%.

Regarding `Cl.O=[N+]([O-])c1cccc(-c2nc3cc(C4=NC5CCCCC5N4)ccc3[nH]2)c1` (stereo not given), the Inhibition is on record as 100%.

The molecule `Clc1ncnc2scc(-c3ccc(Br)cc3)c12` yielded an Inhibition of 95%.

In turn, `Cc1cc(N[C@@H](CC(C)C)C(=O)NCc2cccs2)nc(NCCc2ccccc2)n1.O=C(O)C(F)(F)F` yielded an Inhibition of 94%.

For the molecule `O=S(=O)(NC1=NCCC1)c1cccc(Nc2nc(C(F)(F)F)nc3ccccc23)c1`, the Inhibition was found to be 83%.

For the molecule `CCCCCN1CCCCC(NS(=O)(=O)c2ccc(C(=O)Nc3ccc(C(F)(F)F)cc3)cc2)C1.O=C(O)C(F)(F)F` (stereo not given), the Inhibition is given as 89%.

Molecule `Cc1cc(N(C)C)nc(Nc2ccc(NC(=O)c3c(F)cccc3F)cc2)n1` came in with an Inhibition of 94%.

For `Br.NC1=NC2(CCCCC2)N(OCCCCCCC2CCCCC2)C(N)=N1`, the Inhibition amounted to 97%.

Turning to `C[C@H](Cc1ccc(OCCCCOc2ccc(C[C@@H](C)NC[C@H](O)c3cccc(Cl)c3)cc2)cc1)NC[C@H](O)c1cccc(Cl)c1`, the Inhibition turned out to be 100%.

Molecule `O=c1cnc2ccc(F)cc2n1CCN1CCC(NCc2cc(-c3ccccc3)cs2)CC1` displayed an Inhibition of 91%.

`Cc1[nH]c(C)c(-c2ccc(OCCSc3ccncc3)cc2)c(=O)c1Br` returned an Inhibition of 95%.

The molecule `O=C(NCCNc1ccnc(Nc2ccc(F)cc2)n1)Nc1ccccc1F` showed an Inhibition of 93%.

For `COc1ccc2[nH]c3ccccc3c(=O)c2c1`, the Inhibition was determined as 87%.

The molecule `O=C(Nc1cccc(CN2CCCN(Cc3cccc(O)c3)CC2)c1)c1cc2ccccc2s1.O=C(O)C(F)(F)F` had an Inhibition of 100%.

In turn, `O=C1C[C@@H]([S+]([O-])Cc2nccs2)N1CCOCCCCCCc1ccc(Cl)cc1` (stereo not given in full) yielded an Inhibition of 91%.

`COc1ccc2nc(C)cc(Nc3ccc(Cl)c(Cl)c3)c2c1`: the Inhibition was found to be 100%.

Turning to `Cc1ccc2c(OCCN3CCC(Cc4cc5c(cc4F)OCC(=O)N5)CC3)cc(F)cc2n1.Cl`, the Inhibition is 100%.

Regarding `O=C(c1cc2ccccc2o1)N1CCc2cc3nccc(N4CCN5CCC[C@H]5C4)c3cc21`, the Inhibition was determined as 99%.

In the case of `COc1ccccc1NC(=O)OC(COc1ccc(N)cc1)CN1CC=C(c2ccccc2)CC1.O=C(O)C(F)(F)F` (stereo not given), the Inhibition was 90%.

`Cc1cc(Br)cnc1CCCCNc1cc(=O)c2ccccc2[nH]1.Cl` had an Inhibition of 91%.

In turn, `COc1cc(Cc2cnc(N)nc2N)cc(OCCn2ccccc2=O)c1OC` gave an Inhibition of 97%.

Take `CN1CCCN(c2ccnc3cc4c(cc23)N(C(=O)c2ccc(Cl)cc2Cl)CC4)CC1.Cl`: the Inhibition stood at 100%.

`OC(CN1c2ccccc2Sc2ccccc21)CN(C1CCCCC1)C1CCCCC1` (stereo not given) registered an Inhibition of 99%.

The molecule `CC(Cc1ccc(OCCCCOc2ccccc2)cc1)NCCc1ccc(Oc2ccccc2)cc1` (stereo not given) had an Inhibition of 89%.

With `CNc1ccc(CNCc2ccc(-c3ccc(-c4nc5cccc(C)c5[nH]4)cc3)cc2)cc1.O=C(O)C(F)(F)F`, the Inhibition is given as 100%.

`O=C(Nc1ccc(Cl)c(Cl)c1)Nc1cc(C(F)(F)F)ccc1Cl` had an Inhibition of 100%.

For the molecule `CCCCN(Cc1cc(Cl)c(OC)c(OC)c1)c1ccc(C(O)(C(F)(F)F)C(F)(F)F)cc1.O=C(O)C(F)(F)F`, the Inhibition came out at 98%.

Molecule `COc1cccc(CCN(Cc2ccccc2-c2ccc(CNC3CC(C)(C)NC(C)(C)C3)cc2)C(=O)NC2CCCCC2)c1.Cl` showed an Inhibition of 100%.

Take `O=C(Nc1ccc(-c2ccc(-c3nc4ccccc4[nH]3)s2)cc1)c1ccncc1`: the Inhibition was found to be 94%.

`O=C(O)C(F)(F)F.OCCN1CCN(Cc2ccc(-c3ccc(-c4nc5cc(F)ccc5[nH]4)cc3)cc2)CC1` showed an Inhibition of 100%.

In turn, `CC(CCCC(=O)Nc1ccc(CC(C)NCCc2cccc(Cl)c2)cc1)NCCc1cccc(Cl)c1` (stereo not given) yielded an Inhibition of 100%.

Regarding `Cl.Oc1cc(-c2nc(C3(CNCc4ccc(Cl)cc4)CCCCC3)[nH]c2-c2ccncc2)ccc1Cl`, the Inhibition is reported as 100%.

For `CCc1nc(N)nc(N)c1-c1ccc(F)cc1`, the Inhibition worked out at 96%.

With `O=C(CNC1CCCCC1)Nc1cccc(C(=O)Nc2cccc(C(F)(F)F)c2)c1.O=C(O)C(=O)O`, the Inhibition was 93%.

The next assay deals with Plasmodium falciparum. Nature of the assay: GSK_TCMDC: Inhibition of Plasmodium falciparum Dd2 in whole red blood cells, using parasite LDH activity as an index of growth. Test compounds present at 2uM. The assay is classed as functional.
The molecule `Cc1ccc2nc3c(cc(C(=O)NCc4ccccc4)c(=N)n3CCCn3ccnc3)c(=O)n2c1` came in with an Inhibition of 0%.

`CN(C)C(=O)c1ccc(CN(Cc2ccc(OC(C)(C)C)cc2)Cc2ccc3c(c2)OCCO3)cc1` came in with an Inhibition of 96%.

Regarding `Fc1ccc2[nH]c3c(NCCCN4CCOCC4)ncnc3c2c1`, the Inhibition is given as 2%.

Regarding `Cc1sc(NC(=O)Cc2cccc(C(F)(F)F)c2)nc1-c1cccc(Cl)c1`, the Inhibition is 95%.

In turn, `O=C(N[C@@H](Cc1ccccc1)C(=O)NCCN1CCCCC1)c1ccc(O)c(-c2cccc(C(F)(F)F)c2)c1` returned an Inhibition of 3%.

Turning to `COc1cccc2c(NN=Cc3cccc(F)c3)ccnc12`, the Inhibition is given as 44%.

In turn, `NC1CCCN(Cc2cccc(-c3ccc(-c4nc5ccccc5[nH]4)cc3)c2)C1.O=C(O)C(F)(F)F` (stereo not given) had an Inhibition of 73%.

The molecule `Cl.O=[N+]([O-])c1cccc(-c2nc3cc(C4=NC5CCCCC5N4)ccc3[nH]2)c1` (stereo not given) came in with an Inhibition of 81%.

Turning to `Clc1ncnc2scc(-c3ccc(Br)cc3)c12`, the Inhibition is 96%.

`Cc1cc(N[C@@H](CC(C)C)C(=O)NCc2cccs2)nc(NCCc2ccccc2)n1.O=C(O)C(F)(F)F`: the Inhibition was 8%.

The molecule `O=S(=O)(NC1=NCCC1)c1cccc(Nc2nc(C(F)(F)F)nc3ccccc23)c1` displayed an Inhibition of 8%.

Molecule `CCCCCN1CCCCC(NS(=O)(=O)c2ccc(C(=O)Nc3ccc(C(F)(F)F)cc3)cc2)C1.O=C(O)C(F)(F)F` (stereo not given) returned an Inhibition of 0%.

Molecule `Cc1cc(N(C)C)nc(Nc2ccc(NC(=O)c3c(F)cccc3F)cc2)n1` came in with an Inhibition of 45%.

`Br.NC1=NC2(CCCCC2)N(OCCCCCCC2CCCCC2)C(N)=N1` returned an Inhibition of 49%.

With `C[C@H](Cc1ccc(OCCCCOc2ccc(C[C@@H](C)NC[C@H](O)c3cccc(Cl)c3)cc2)cc1)NC[C@H](O)c1cccc(Cl)c1`, the Inhibition is on record as 92%.

On to `O=c1cnc2ccc(F)cc2n1CCN1CCC(NCc2cc(-c3ccccc3)cs2)CC1`, for which the Inhibition came out at 14%.

Regarding `Cc1[nH]c(C)c(-c2ccc(OCCSc3ccncc3)cc2)c(=O)c1Br`, the Inhibition stood at 95%.

For `O=C(NCCNc1ccnc(Nc2ccc(F)cc2)n1)Nc1ccccc1F`, the Inhibition was 4%.

In the case of `COc1ccc2[nH]c3ccccc3c(=O)c2c1`, the Inhibition stood at 75%.

`O=C(Nc1cccc(CN2CCCN(Cc3cccc(O)c3)CC2)c1)c1cc2ccccc2s1.O=C(O)C(F)(F)F`: the Inhibition stood at 75%.

Turning to `O=C1C[C@@H]([S+]([O-])Cc2nccs2)N1CCOCCCCCCc1ccc(Cl)cc1` (stereo not given in full), the Inhibition worked out at 0%.

As for `COc1ccc2nc(C)cc(Nc3ccc(Cl)c(Cl)c3)c2c1`, the Inhibition came out at 99%.

Molecule `Cc1ccc2c(OCCN3CCC(Cc4cc5c(cc4F)OCC(=O)N5)CC3)cc(F)cc2n1.Cl` yielded an Inhibition of 71%.

Molecule `O=C(c1cc2ccccc2o1)N1CCc2cc3nccc(N4CCN5CCC[C@H]5C4)c3cc21` displayed an Inhibition of 100%.

The molecule `COc1ccccc1NC(=O)OC(COc1ccc(N)cc1)CN1CC=C(c2ccccc2)CC1.O=C(O)C(F)(F)F` (stereo not given) showed an Inhibition of 81%.

Regarding `Cc1cc(Br)cnc1CCCCNc1cc(=O)c2ccccc2[nH]1.Cl`, the Inhibition worked out at 64%.

Molecule `COc1cc(Cc2cnc(N)nc2N)cc(OCCn2ccccc2=O)c1OC` had an Inhibition of 0%.

`CN1CCCN(c2ccnc3cc4c(cc23)N(C(=O)c2ccc(Cl)cc2Cl)CC4)CC1.Cl` returned an Inhibition of 51%.

In turn, `OC(CN1c2ccccc2Sc2ccccc21)CN(C1CCCCC1)C1CCCCC1` (stereo not given) returned an Inhibition of 96%.

For the molecule `CC(Cc1ccc(OCCCCOc2ccccc2)cc1)NCCc1ccc(Oc2ccccc2)cc1` (stereo not given), the Inhibition is 95%.

Turning to `CNc1ccc(CNCc2ccc(-c3ccc(-c4nc5cccc(C)c5[nH]4)cc3)cc2)cc1.O=C(O)C(F)(F)F`, the Inhibition was found to be 92%.

The molecule `O=C(Nc1ccc(Cl)c(Cl)c1)Nc1cc(C(F)(F)F)ccc1Cl` displayed an Inhibition of 85%.

Molecule `CCCCN(Cc1cc(Cl)c(OC)c(OC)c1)c1ccc(C(O)(C(F)(F)F)C(F)(F)F)cc1.O=C(O)C(F)(F)F` yielded an Inhibition of 73%.

`COc1cccc(CCN(Cc2ccccc2-c2ccc(CNC3CC(C)(C)NC(C)(C)C3)cc2)C(=O)NC2CCCCC2)c1.Cl`: the Inhibition is reported as 99%.

With `O=C(Nc1ccc(-c2ccc(-c3nc4ccccc4[nH]3)s2)cc1)c1ccncc1`, the Inhibition is 95%.

Consider `O=C(O)C(F)(F)F.OCCN1CCN(Cc2ccc(-c3ccc(-c4nc5cc(F)ccc5[nH]4)cc3)cc2)CC1`, for which the Inhibition is on record as 99%.

With `CC(CCCC(=O)Nc1ccc(CC(C)NCCc2cccc(Cl)c2)cc1)NCCc1cccc(Cl)c1` (stereo not given), the Inhibition is given as 14%.

Regarding `Cl.Oc1cc(-c2nc(C3(CNCc4ccc(Cl)cc4)CCCCC3)[nH]c2-c2ccncc2)ccc1Cl`, the Inhibition amounted to 99%.

In the case of `CCc1nc(N)nc(N)c1-c1ccc(F)cc1`, the Inhibition is 0%.

On to `O=C(CNC1CCCCC1)Nc1cccc(C(=O)Nc2cccc(C(F)(F)F)c2)c1.O=C(O)C(=O)O`, for which the Inhibition came to 80%.
